Molecules are shown by their SMILES. Values joined by “and” are separate entries in the source; they are usually repeats but may differ in a detail not shown here. Equal values may be shown once. Records with an inconclusive call do not appear. Active and inactive are the calls of the source. The calls were made as follows, unless noted: active = hit-call score of the fitted dose curve at least 0.9, where 1 is the maximum; inconclusive = response in the unintended direction; inactive = score below 0.9.

Tested on in the first experiment: not listed separately
As to the kind of experiment: IUF_NPC2a_radial_glia_migration_120hr: Leibniz Research Institute for Environmental Medicine (IUF) 120-hour Neural Progenitor Cell Migration Assay for Radial Glia Migration (NPC2a) (AID 2284298; active = hit-call score of the fitted dose curve at least 0.9, where 1 is the maximum; inactive = score below 0.9). The gist of the method: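 Exposure of 0.3 mm primary hNPC spheres runs day 0 to 120 h with a half-volume medium change at day 3. Fixed cells get Hoechst staining; high-content analysis of nuclear positions yields radial glia migration distance per well, compared against DMSO controls.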
As to `CC(=O)Nc1ccc(O)cc1`, the compound was classed as inactive.
In the case of `O=C(CCCN1CCC(O)(c2ccc(Cl)cc2)CC1)c1ccc(F)cc1`, the concentration at half-maximal activity (AC50) – broadly, the concentration giving half of the maximal activity seen – is 15.9 µM (active).
For `CC(C)c1c(C(=O)Nc2ccccc2)c(-c2ccccc2)c(-c2ccc(F)cc2)n1CC[C@@H](O)C[C@@H](O)CC(=O)O`, the outcome was inactive.
On the same count and under the same terms, the same measure for `O=C1NS(=O)(=O)c2ccccc21`: “inactive”.

Tested on in another experiment: not listed separately
As to the kind of experiment: IUF_NPC2a_radial_glia_migration_72hr: Leibniz Research Institute for Environmental Medicine (IUF) 72-hour Neural Progenitor Cell Migration Assay for Radial Glia Migration (NPC2a) (AID 2284299; active = hit-call score of the fitted dose curve at least 0.9, where 1 is the maximum; inactive = score below 0.9). The gist of the method:
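Spheres of human primary neural progenitors migrate on poly-D-lysine/laminin under compound exposure at 37C, 5% CO2. The 72 h radial glia migration distance comes from brightfield images, measured manually.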
For the compound `CC(=O)Nc1ccc(O)cc1`, the compound was called inactive.
With `O=C(CCCN1CCC(O)(c2ccc(Cl)cc2)CC1)c1ccc(F)cc1`, the compound was classed as inactive.
The same measure, in the same setting: with `CC(C)c1c(C(=O)Nc2ccccc2)c(-c2ccccc2)c(-c2ccc(F)cc2)n1CC[C@@H](O)C[C@@H](O)CC(=O)O` the entry was “inactive”; with `O=C1NS(=O)(=O)c2ccccc21`, “inactive”.

Tested on in another experiment: not listed separately
As to the kind of experiment: IUF_NPC2b_neuronal_migration_120hr: Leibniz Research Institute for Environmental Medicine (IUF) 120-hour Neural Progenitor Cell Migration Assay for Neuron Migration (NPC2b) (AID 2284300; active = hit-call score of the fitted dose curve at least 0.9, where 1 is the maximum; inactive = score below 0.9). An outline of the steps:
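Fetal human NPC spheres migrate on PDL/laminin during 120 h compound treatment; neuronal migration distance, glia-normalized, scored versus DMSO control.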
Take `CC(=O)Nc1ccc(O)cc1`: the call was inactive.
`O=C(CCCN1CCC(O)(c2ccc(Cl)cc2)CC1)c1ccc(F)cc1`: the call was inactive.
On the same count and under the same terms, the same measure for `CC(C)c1c(C(=O)Nc2ccccc2)c(-c2ccccc2)c(-c2ccc(F)cc2)n1CC[C@@H](O)C[C@@H](O)CC(=O)O`: “inactive”; for `O=C1NS(=O)(=O)c2ccccc21`: “inactive”.

Tested on in the next experiment: not listed separately
As to the kind of experiment: IUF_NPC3_neuronal_differentiation_120hr: Leibniz Research Institute for Environmental Medicine (IUF) 120-hour Neuronal Differentiation Assay (NPC3) (AID 2284301; active = hit-call score of the fitted dose curve at least 0.9, where 1 is the maximum; inactive = score below 0.9). An outline of the steps: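 Value is percent TUBB3-positive neurons among Hoechst-stained nuclei in the migration area, scored by trained CNN after 120 h differentiation. Primary hNPC spheres on poly-D-lysine/laminin, N2 medium, continuous dosing from day 0, half-refeed day 3; DMSO reference.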
Regarding `CC(=O)Nc1ccc(O)cc1`, the compound was classed as inactive.
`O=C(CCCN1CCC(O)(c2ccc(Cl)cc2)CC1)c1ccc(F)cc1`: the result was inactive.
As to `CC(C)c1c(C(=O)Nc2ccccc2)c(-c2ccccc2)c(-c2ccc(F)cc2)n1CC[C@@H](O)C[C@@H](O)CC(=O)O`, the compound was called inactive.
Same read-out and setting: the same measure for `O=C1NS(=O)(=O)c2ccccc21`: “inactive”.

Tested on in another experiment: not listed separately
As to the kind of experiment: IUF_NPC4_neurite_length_120hr: Leibniz Research Institute for Environmental Medicine (IUF) 120-hour Neuronal Morphology Assay for Neurite Length (NPC4) (AID 2284302; active = hit-call score of the fitted dose curve at least 0.9, where 1 is the maximum; inactive = score below 0.9). The gist of the method:
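Neurite length, the mean in um across TUBB3-stained neurons, is derived by skeletonization of high-content images after 120 h differentiation. Compound exposure, 7 concentrations plus solvent control, ran from plating of hNPC spheres on poly-D-lysine/laminin, with medium half-replaced on day 3.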
As for `CC(=O)Nc1ccc(O)cc1`, the outcome was inactive.
Take `O=C(CCCN1CCC(O)(c2ccc(Cl)cc2)CC1)c1ccc(F)cc1`: the outcome was inactive.
Same read-out and setting: the same measure for `CC(C)c1c(C(=O)Nc2ccccc2)c(-c2ccccc2)c(-c2ccc(F)cc2)n1CC[C@@H](O)C[C@@H](O)CC(=O)O`: “inactive”.
Consider `O=C1NS(=O)(=O)c2ccccc21`, for which the compound was called inactive.

Tested on in a further experiment: not listed separately
As to the kind of experiment: IUF_NPC5_oligodendrocyte_differentiation_120hr: Leibniz Research Institute for Environmental Medicine (IUF) 120-hour Oligodendrocyte Differentiation Assay (NPC5) (AID 2284304).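 Also: primary human fetal neural progenitor spheres plated to migrate and differentiate; share of O4-positive cells among Hoechst nuclei found by CNN image analysis.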 An outline of the steps:
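After plating on poly-D-lysine/laminin, fetal-derived hNPC spheres differentiated for 120 h at 37C in compound-containing N2 medium, refreshed by half on day 3. O4 immunostaining over Hoechst nuclei in the migration zone gave oligodendrocyte percentage relative to DMSO.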
`CC(=O)Nc1ccc(O)cc1`: the outcome was inactive.
In the case of `O=C(CCCN1CCC(O)(c2ccc(Cl)cc2)CC1)c1ccc(F)cc1`, the AC50 is 3.35 µM (active).
Regarding `CC(C)c1c(C(=O)Nc2ccccc2)c(-c2ccccc2)c(-c2ccc(F)cc2)n1CC[C@@H](O)C[C@@H](O)CC(=O)O`, the outcome was inactive.
On the same count and under the same terms, the same measure for `O=C1NS(=O)(=O)c2ccccc21`: “inactive”.

Tested on in a further experiment: not listed separately
As to the kind of experiment: IUF_NPC4_neurite_area_120hr: Leibniz Research Institute for Environmental Medicine (IUF) 120-hour Neuronal Morphology Assay for Neurite Area (NPC4) (AID 2284305). An outline of the steps: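 Neurite area (pixels, nuclei excluded) of TUBB3-positive neurons from hNPC spheres differentiating 5 days under continuous exposure at 37 C, 5% CO2. High-content imaging; loss of signal versus DMSO control across 7 concentrations.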
Regarding `CC(=O)Nc1ccc(O)cc1`, the compound was classed as inactive.
Still for that read-out and setting: the same measure for `O=C(CCCN1CCC(O)(c2ccc(Cl)cc2)CC1)c1ccc(F)cc1`: “inactive”.
Same read-out and setting: the same measure for `CC(C)c1c(C(=O)Nc2ccccc2)c(-c2ccccc2)c(-c2ccc(F)cc2)n1CC[C@@H](O)C[C@@H](O)CC(=O)O`: “inactive”; for `O=C1NS(=O)(=O)c2ccccc21`: “inactive”.

Tested on in another experiment: not listed separately
As to the kind of experiment: IUF_NPC2-5_cytotoxicity_72hr: Cytotoxicity Assessment at 72 hours in the Leibniz Research Institute for Environmental Medicine (IUF) Neural Progenitor Cell Migration and Differentiation Assay for Cytotoxicity (NPC2-5) (AID 2284306).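 Also: LDH release into supernatant measured by resorufin fluorescence marking membrane damage.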 An outline of the steps:
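Membrane-integrity cytotoxicity at 72 h, read as LDH-driven resorufin fluorescence in supernatant. hNPC spheres from fetal cortex differentiate on coated plates in N2 medium, 37C, 5% CO2; seven serial compound concentrations plus solvent control (DMSO ≤0.1%).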
On to `CC(=O)Nc1ccc(O)cc1`, for which the result was inactive.
The same measure, in the same setting: with `O=C(CCCN1CCC(O)(c2ccc(Cl)cc2)CC1)c1ccc(F)cc1` the entry was “inactive”.
Regarding `CC(C)c1c(C(=O)Nc2ccccc2)c(-c2ccccc2)c(-c2ccc(F)cc2)n1CC[C@@H](O)C[C@@H](O)CC(=O)O`, the concentration at half-maximal activity (AC50) was 2.54 µM (active).
For `O=C1NS(=O)(=O)c2ccccc21`, the result was inactive.

Tested on in another experiment: not listed separately
As to the kind of experiment: IUF_NPC2-5_cytotoxicity_120hr: Cytotoxicity Assessment at 120 hours in the Leibniz Research Institute for Environmental Medicine (IUF) Neural Progenitor Cell Migration and Differentiation Assay (NPC2-5) (AID 2284307).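 As to AC50: LDH released into supernatant as membrane damage marker via resorufin fluorescence.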 The gist of the method: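 Membrane-integrity loss is quantified by LDH in supernatant after five days of exposure of migrating, differentiating human fetal NPC spheres; seven serially diluted concentrations are tested with DMSO kept at or below 0.1%.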
For the compound `CC(=O)Nc1ccc(O)cc1`, the call was inactive.
`O=C(CCCN1CCC(O)(c2ccc(Cl)cc2)CC1)c1ccc(F)cc1`: the AC50 was 1.98 µM (active).
The same measure, in the same setting: the same measure for `CC(C)c1c(C(=O)Nc2ccccc2)c(-c2ccccc2)c(-c2ccc(F)cc2)n1CC[C@@H](O)C[C@@H](O)CC(=O)O`: 1.75 µM (active).
In the case of `O=C1NS(=O)(=O)c2ccccc21`, the outcome was inactive.

Tested on in another experiment: not listed separately
As to the kind of experiment: IUF_NPC2-5_cell_number_120hr: Cell Number Assessment at 120 hours in the Leibniz Research Institute for Environmental Medicine (IUF) Neural Progenitor Cell Migration and Differentiation Assay (NPC2-5) (AID 2284308; active = hit-call score of the fitted dose curve at least 0.9, where 1 is the maximum; inactive = score below 0.9;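 also: count of Hoechst-stained nuclei in migration zone around plated human neural progenitor spheres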). An outline of the steps:
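Seven-point serial dilutions plus solvent control were applied to plated 0.3 mm hNPC spheres at differentiation start, with medium half-replaced at day 3. Nuclei positive for Hoechst in the migration zone were enumerated at 120 h.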
As to `CC(=O)Nc1ccc(O)cc1`, the compound was called inactive.
Still for that read-out and setting: the same measure for `O=C(CCCN1CCC(O)(c2ccc(Cl)cc2)CC1)c1ccc(F)cc1`: “inactive”.
The same measure, in the same setting: with `CC(C)c1c(C(=O)Nc2ccccc2)c(-c2ccccc2)c(-c2ccc(F)cc2)n1CC[C@@H](O)C[C@@H](O)CC(=O)O` the entry was “inactive”; with `O=C1NS(=O)(=O)c2ccccc21`, “inactive”.

Tested on in another experiment: not listed separately
As to the kind of experiment: IUF_NPC2-5_viability_120hr: Viability Assessment at 120 hours in the Leibniz Research Institute for Environmental Medicine (IUF) Neural Progenitor Cell Migration and Differentiation Assay (NPC2-5) (AID 2284312; active = hit-call score of the fitted dose curve at least 0.9, where 1 is the maximum; inactive = score below 0.9). The gist of the method:
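Alamar blue resorufin fluorescence read after 5 days of differentiation, with compound present from day 0 and replenished at day 3. Primary hNPC spheres on laminin-coated plates, 37C; seven concentrations plus solvent control, fitted against DMSO.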
Consider `CC(=O)Nc1ccc(O)cc1`, for which the outcome was inactive.
For the compound `O=C(CCCN1CCC(O)(c2ccc(Cl)cc2)CC1)c1ccc(F)cc1`, the call was inactive.
With `CC(C)c1c(C(=O)Nc2ccccc2)c(-c2ccccc2)c(-c2ccc(F)cc2)n1CC[C@@H](O)C[C@@H](O)CC(=O)O`, the compound was classed as inactive.
Still for that read-out and setting: with `O=C1NS(=O)(=O)c2ccccc21` the entry was “inactive”.

For a further experiment, the system named is IYD (gene 389434). As to the kind of experiment: CCTE_GLTED_hIYD: CCTE's human Iodotyrosine Deiodinase (xIYD) Inhibition Assay, Great Lakes Toxicology and Ecology Division (GLTED) Lab (AID 2284317).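 Also: cell-free human IYD enzyme made in baculovirus insect cells; iodide freed from monoiodotyrosine measured by cerium arsenite color change at 420 nm.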 The gist of the method:
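Iodide liberated from monoiodotyrosine by baculovirus-expressed human IYD over 3 h was determined colorimetrically (Sandell-Kolthoff, 420 nm) after Dowex separation; inhibition is loss of signal versus DMSO.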
Regarding `O=P(O)(O)CCC(F)(F)C(F)(F)C(F)(F)C(F)(F)C(F)(F)C(F)(F)C(F)(F)C(F)(F)F`, the outcome was inactive.
Regarding `CCCCCCCCCCCCOC(=O)c1cc(O)c(O)c(O)c1`, the AC50 was 22.9 µM (active).
As for `CCCCCCCCCCCC`, the AC50 is 38.4 µM (active).
For the compound `Oc1c(Cl)cc(Cl)cc1Sc1cc(Cl)cc(Cl)c1O`, the AC50 is 56.9 µM (active) and 88.2 µM (active) and 100 µM (active).
Same read-out and setting: with `O=C(Nc1ccc(Cl)c(Cl)c1)c1cc(Cl)cc(Cl)c1O` the figure was 77.4 µM (active).
Take `NC(=NCCCCCCN=C(N)/N=C(\N)Nc1ccc(Cl)cc1)/N=C(\N)Nc1ccc(Cl)cc1`: the AC50 is 54.7 µM (active).
In the case of `Cc1cc(Cc2cc(C)cc(C(C)(C)C)c2O)c(O)c(C(C)(C)C)c1`, the AC50 was 24.2 µM (active).
On the same count and under the same terms, the same measure for `O=C(O)C(F)(F)OC(F)(F)C(F)(F)OC(F)(F)C(F)(F)OC(F)(F)C(F)(F)C(F)(F)C(F)(F)F`: 93.2 µM (active).

Tested on in another experiment: not listed separately
As to the kind of experiment: CCTE_Mundy_HCI_iCellGluta_NOG_NeuriteLength: CCTE's Neurite Outgrowth Assay in iCellGluta cells for Neurite Length, Mundy Lab (AID 2284318). The gist of the method:
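Automated high-content imaging of betaIII-tubulin (Alexa Fluor-488) and Hoechst-stained cells gave neurite length, normalized to the DMSO baseline.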
As to `C=CC(=O)OCCC(F)(F)C(F)(F)C(F)(F)C(F)(F)C(F)(F)C(F)(F)C(F)(F)C(F)(F)F`, the compound was classed as inactive.
Still for that read-out and setting: with `O=P(O)(O)CCC(F)(F)C(F)(F)C(F)(F)C(F)(F)C(F)(F)C(F)(F)C(F)(F)C(F)(F)F` the entry was “inactive”; with `O=P(O)(O)CCC(F)(F)C(F)(F)C(F)(F)C(F)(F)C(F)(F)C(F)(F)F`, “inactive”.
With `OCC(F)(F)C(F)(F)C(F)(F)C(F)(F)C(F)(F)C(F)(F)C(F)(F)C(F)(F)C(F)(F)C(F)(F)C(F)(F)F`, the compound was classed as inactive.
For `CC(C)c1c(C(=O)Nc2ccccc2)c(-c2ccccc2)c(-c2ccc(F)cc2)n1CC[C@@H](O)C[C@@H](O)CC(=O)O`, the half-maximal activity concentration (AC50) is 0.0462 µM (active).
As to `O=C1NS(=O)(=O)c2ccccc21`, the compound was called inactive.
Take `O=C(CC(=O)C(F)(F)C(F)(F)C(F)(F)F)c1cccs1`: the compound was classed as inactive.

Source of the values: PubChem BioAssay (EPA / NIEHS).
